# Data taken from PMC5540273 (PLoS ONE, 2017).
# What was measured:
# CDC2L1 = test system: T1, CDC2L1
# T1 construct: gene CDK11B
# 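Also: kd values determined as follow-up on hits from a single-replicate KINOMEscan panel screen.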
smiles,measurement,setting,value
O=C1NC(=O)C(c2ccc(Cl)cc2)=C1Nc1ccc(O)cc1 [SB-340867],Kd,CAMK1D,> 10 µM
same,Kd,CAMK1,> 10 µM
COc1cccc(CNC(=O)NC2CCN(c3ccnc(Nc4ccc(F)cc4)n3)C2)c1 (stereo not shown) [GSK1379723],Kd,CAMK2G,> 10 µM
CN1c2ccc(-c3ccc(C(N)=O)cc3)cc2-c2[nH]ncc2S1(=O)=O,Kd,CAMKK1,> 10 µM
Cc1c(Cn2c3ccccc3n3c(=O)cc(N4CCOCC4)nc23)cccc1C(F)(F)F [GSK2306394],Kd,CDC2L1,> 10 µM
Cc1nccc(-c2c(-c3ccc(F)cc3)ncn2CCCN2CCOCC2)n1.Cl [SB-282975],Kd,CDC2L1,> 10 µM
CC(=O)c1c(C)c2cnc(Nc3ccn(C)n3)nc2n(C2CCCC2)c1=O,Kd,CDC2L2,> 10 µM
